The panel holds about 83,000 compounds, 20% with a hit somewhere; the sample as a whole holds those more often.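 For each line, cells grew in 96-well plates with the test compound present at a single concentration for 48 hours.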 A number with no mark means an inactive call. The source made the active and inactive calls. The calls were made as follows: active = growth percent below 10; inactive = the rest.

What all share (assay): NCI-60 one-dose screen, 48 h (100 = growth as untreated, 0 = no growth, -100 = all killed)
Details in all cases: 10 µM unless noted

The test system of experiment [1] is NCI-H23 lung.
The test system of experiment [2] is NCI-H226 lung.
For experiment [3], the system named is NCI-H322M lung.
In experiment [4] the test system is HOP-62 NSCLC.
Experiment [5] deals with NCI-H460 lung.
The test system of experiment [6] is HOP-92 NSCLC.
The subject of experiment [7] is NCI-H522 lung.
Experiment [8] concerns A549/ATCC NSCLC.
Experiment [9] relates to 786-0 renal.
The subject of experiment [10] is COLO 205 colon.
Experiment [11] relates to DU-145 prostate.
The test system of experiment [12] is K-562 leukemia.
In experiment [13] the test system is MALME-3M melanoma.
In experiment [14] the test system is MDA-MB-231 breast.
Experiment [15] relates to RXF 393 renal.
Experiment [16] deals with SF-268 CNS.
Experiment [17] has as its system SF-295 CNS.
The subject of experiment [18] is SF-539 CNS.
Experiment [19] concerns UACC-257 melanoma.
Experiment [20] has as its system M14 melanoma.

Take `C=C(c1ccc(C(=O)O)c(F)c1)c1cc2c(cc1C)C(C)(C)CCC2(C)C`: the growth in experiment [1] is 80%; in experiment [2], 82.6%; in [3], 101%; in [4], 76.4%; in [5], 81.5%; in experiment [6], 58.4%. Besides, the growth in experiment [7] was 78.1%; in [8], 52%; in experiment [9], 96.6%; in experiment [10], 123%; in experiment [11], 108%; in experiment [12], 71.9%. Further, the growth was 63.6% in experiment [13]; 85.7% in experiment [14]; 90.9% in [15]; 77.9% in experiment [16]; 72.8% in experiment [17]; 81.1% in [18]. The growth in [19] was 95.8%; in experiment [20], 89.4%.
For `CC(O)Cc1c[nH]c(=O)[nH]c1=O` (stereo not given), the growth is 102% in [1]; 109% in experiment [2]; 132% in experiment [3]; -56.4% (active) in experiment [4]; 103% in experiment [5]; 111% in experiment [6]. Moreover, the growth was 110% in [7]; 93.7% in experiment [8]; 109% in [9]; -66.5% (active) in [10]; 97.9% in experiment [11]; 126% in [12]. Moreover, the growth in [13] was 142%; in experiment [14], 112%; in experiment [15], 192%; in experiment [16], 90%; in [17] it was 112%; in experiment [18] it was 110%. Further, the growth is 92.7% in experiment [19] and 102% in experiment [20].
Consider `Cc1nn(C)c2ncnc(N/N=C/c3cccc(O)c3O)c12`, for which the growth was 20.8% in [1]; 42.7% in experiment [2]; 14.7% in [3]; 4.24% (active) in [4]; 2.65% (active) in experiment [5]; 23.3% in experiment [6]. The growth in experiment [7] is 19.9%; in [8], 20.9%; in experiment [9], 2.11% (active); in [10] it was -3.31% (active); in experiment [11] it was 18.1%; in experiment [12], 12.7%. Besides, the growth in [13] was -11.5% (active); in experiment [14] it was 24.7%; in [15], 11%; in experiment [16] it was 6.68% (active); in experiment [17], 18.3%; in experiment [18] it was 5.37% (active). In addition, the growth in experiment [19] is 3.75% (active); in experiment [20], -48.5% (active).
With `CN(C)c1ccc([C@@H](C(=O)Nc2cccc([N+](=O)[O-])c2)N(C(=O)c2cc3ccccc3[nH]2)c2cccc([N+](=O)[O-])c2)cc1`, the growth in experiment [1] was 97.5%; in experiment [2], 97.5%; in experiment [3], 95%; in experiment [4], 88.7%; in experiment [5], 98.2%; in [6], 70.9%. Also, the growth in [7] is 92.3%; in experiment [8], 92.9%; in experiment [9], 95.5%; in experiment [10], 102%; in experiment [11] it was 107%; in experiment [12] it was 100%. In addition, the growth is 96.5% in experiment [13]; 96.5% in [14]; 100% in [15]; 97.4% in experiment [16]; 100% in experiment [17]; 90.3% in experiment [18]. Besides, the growth was 93.4% in experiment [19] and 93.7% in [20].
Turning to `C=C1C(=O)O[C@H]2[C@H]1CC/C(COC(=O)C(=O)c1c[nH]c3ccc(Cl)cc13)=C\CC[C@@]1(C)O[C@@H]21`, the growth in [1] was -55.7% (active); in [2], -73% (active); in experiment [3], -76.2% (active); in experiment [4] it was -53.1% (active); in [5] it was -72.9% (active); in experiment [6] it was -92.8% (active). Further, the growth in experiment [7] was -48.4% (active); in [8], -82.2% (active); in [9], -99.1% (active); in [10], -51.9% (active); in experiment [11] it was -96.2% (active); in [12] it was 2.92% (active). Further, the growth in [13] is -75.7% (active); in experiment [14], -74.8% (active); in [15], -92.9% (active); in [16], -81.3% (active); in experiment [17] it was -10.6% (active); in experiment [18], -78.5% (active). The growth in experiment [19] was -75.9% (active); in [20], -83.1% (active).
On to `CN(C)c1ccc(C(=S)c2ccc(N(C)C)cc2)cc1`, for which the growth was 78.9% in experiment [1]; 85.9% in experiment [2]; 103% in experiment [3]; 65.8% in experiment [4]; 92.6% in experiment [5]; 71.3% in experiment [6]. For the same compound, the growth is 29% in experiment [7]; 67% in experiment [8]; 95.6% in [9]; 62% in experiment [10]; 98.9% in experiment [11]; 28.4% in experiment [12]. Also, the growth is 50.3% in [13]; 72.2% in [14]; 84.2% in [15]; 79.7% in experiment [16]; 80% in [17]; 77.1% in [18]. For the same compound, the growth in experiment [19] is 81%; in experiment [20], 51.1%.
Consider `CC(C)(C)c1ccc(C(=O)N/N=C/c2ccc(O)cc2O)cc1`, for which the growth is 19.1% in [1]; 12.1% in experiment [2]; 26.8% in experiment [3]; 17.9% in experiment [4]; 0.52% (active) in experiment [5]; 33.6% in experiment [6]. Further, the growth in [7] was 33.4%; in experiment [8] it was 11.8%; in [9], 19.7%; in experiment [10], 14.7%; in experiment [11], 24.5%; in experiment [12], 14.2%. Moreover, the growth in experiment [13] is 11.9%; in experiment [14] it was 35.1%; in experiment [15] it was -4% (active); in experiment [16] it was 19.9%; in experiment [17], 16.6%; in experiment [18], 11.2%. Further, the figures for the growth in experiment [19] and in [20] were 3.68% (active) and -10.3% (active), respectively.

(Values after PubChem BioAssay (NCI).)
